# PubChem BioAssay (NCATS)
# Records with an inconclusive call do not appear. Where a call stands in place of a potency, no number is given. Activity calls are given as the source filed them. Calls come from the whole dose curve; as a rule, active = well fitted activation curve with a large enough effect in the main read-out, with a control signal flat (not every such curve was filed as active); inconclusive = small, poorly fitted or top-dose-only effect, or effect the other way, or a change in a side signal; inactive = flat fitted curve, though single readings scatter.
# Target: 3',5'-cyclic-AMP phosphodiesterase 4B (Homo sapiens) (UniProt Q07343)
# Experiment: qHTS Assay for Inhibitors of PDE-IV (AID 607)
# Conditions: HEK293 ACTOne CNG channel cells, membrane potential fluorescence; series mostly up to 22.9 µM
# From the text: NIH Chemical Genomics Center [NCGC]
# NIH Molecular Libraries Screening Centers Network [MLSCN]
# The cyclic nucleotide phosphodiesterases (PDEs) are proteins that catalyze hydrolysis of 3', 5'-cyclic nucleotides, such as cyclic adenosine monophosphate (cAMP) and cyclic guanosine monophosphate (cGMP), to their corresponding 5'-nucleotide monophosphates. These enzymes play an important role in controlling cellular concentrations of cyclic nucleotides and have a central role in a variety of intracellular signaling events. cAMP PDEs are emerging as a promising class of drug targets in asthma and cardiovascular disease therapeutic areas.
# There are no commercially available cell-based screening assays for PDE inhibitors: currently biochemical assays are done using pure substrates (cAMP or cGMP) and purified recombinant PDE enzymes. As with other biochemical screens on intracellular targets, false positives and false negatives may result from issues involving cell membrane permeability, cellular metabolism, and the like.
# Here we report the development of a cell-based screening assay for cAMP phosphodiesterase (PDE) inhibitors. The assay is based on the BD ACTOne# technology (BD Biosciences) which utilizes a modified cyclic nucleotide-gated channel (CNG) to monitor intracellular cAMP changes in live cells. The CNG channel is localized on the plasma membrane, and opens when the intracellular cAMP level increases, resulting in ion flux and cell membrane depolarization. The influx of cations through the CNG channel can be quantified using membrane potential (MP) dyes. We modified the BD ACTOne technology to allow the detection of PDE inhibitors, and performed an inhibitor screen for PDE-IV, which is expressed endogenously in HEK293 cells. We optimized this assay in homogeneous 1536-well plate assay format for high throughput screening.
# NCGC Assay Protocol Summary:
# The medium contained 10% FBS (Invitrogen), 2 mM L-glutamine, and 250 ug/ml G418 (Cellgro) and 1 ug/ml puromycin (Clontech). ACTOneTM parental cells (BD Biosciences) were maintained in the same medium without puromycin.
# The activity of the CNG channel was measured by BD ACTOneTM membrane potential dye kit (BD Biosciences). Forskolin, a positive control for cAMP activation and RO 20-1724, a PDE inhibitor, were both purchased from Sigma and solublized in DMSO.
# Sequence,Parameter,Value,Description
# 1,Reagent,3 uL,1000 cells/well 1536 TC treated Black plate
# 3,Compound,0.5 uL,Kalypsys dispense RO 20-1724 100 uM final [A]
# 4,Reagent,3 uL,BD membrane potential dye
# 6,Compound,23 nL,Final concentration was 0.7nM to 22.9uM
# 8,Detector,EX 535 / EM 590 [B],Envision
# Footnotes: [A] The stock 2 mM RO 20-1724 PDE inhibitor was made in 10 % DMSO. Parental cell line received 10 uM forskolin + 100 uM RO. [B] Envsion settings: Bottom Excitation 535/20 nm top emission 590/20, gain of 150 and 5 flashes per well.
# Keywords: PDE, PDE-IV, cytotoxicity, flourescence, MLSMR, MLSCN, NIH Roadmap, qHTS, NCGC
# Chain of 3',5'-cyclic-AMP phosphodiesterase 4B (Homo sapiens) (Q07343 whole entry, looked up): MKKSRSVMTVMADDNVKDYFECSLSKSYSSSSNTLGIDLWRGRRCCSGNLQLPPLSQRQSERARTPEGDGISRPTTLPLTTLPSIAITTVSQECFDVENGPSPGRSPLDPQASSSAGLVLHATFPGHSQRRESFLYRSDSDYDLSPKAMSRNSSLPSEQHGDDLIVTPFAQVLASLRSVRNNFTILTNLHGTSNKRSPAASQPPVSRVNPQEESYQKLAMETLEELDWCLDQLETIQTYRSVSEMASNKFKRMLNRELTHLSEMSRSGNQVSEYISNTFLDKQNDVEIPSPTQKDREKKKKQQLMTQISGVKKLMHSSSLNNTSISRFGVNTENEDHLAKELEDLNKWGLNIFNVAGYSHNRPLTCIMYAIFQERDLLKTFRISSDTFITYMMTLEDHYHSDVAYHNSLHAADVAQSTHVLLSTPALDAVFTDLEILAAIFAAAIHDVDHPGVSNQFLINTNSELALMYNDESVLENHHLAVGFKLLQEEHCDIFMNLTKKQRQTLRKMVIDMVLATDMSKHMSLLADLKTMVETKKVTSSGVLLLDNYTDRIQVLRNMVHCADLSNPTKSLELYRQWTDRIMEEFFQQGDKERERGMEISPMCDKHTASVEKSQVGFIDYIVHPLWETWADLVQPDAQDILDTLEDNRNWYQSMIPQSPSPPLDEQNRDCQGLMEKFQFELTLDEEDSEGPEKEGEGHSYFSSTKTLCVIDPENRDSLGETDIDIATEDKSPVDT
row,Compound,Potency
1,COc1cc2c(cc1O)C[C@H]1c3c(cc(O)c(OC)c3-2)CCN1C,inactive
2,Cc1ccccc1-c1cncnc1NCCc1cnc[nH]1,inactive
3,CN1CC[C@@]2(CCCN(C(=O)c3ccncc3)C2)C1,inactive
4,COc1ccc2c(c1OC)CN1CCc3cc4c(cc3[C@H]1C2)OCO4,inactive
5,c1cnc(N2CC[C@@]3(CCCNC3)C2)nc1,inactive
6,CC[C@@]1(c2ccc(N)cc2)CCC(=O)NC1=O,inactive
7,NNCc1cccc(O)c1,inactive
8,c1cc(CN2CC3(CCNCC3)C2)ccn1,inactive
9,N#Cc1ccc(CN2CCC3(CC2)CCN(C(=O)Oc2ccccc2)CC3)cc1,inactive
10,COc1ccc2c(c1O)-c1c(OC)c(OC)cc3c1[C@H](C2)N(C)CC3,inactive
11,CCN(CC)C(=O)N[C@H]1C=C2c3cccc4[nH]cc(c34)C[C@@H]2N(C)C1,inactive
12,O=C(Nc1ccccc1)N1CC2(CCN(C(=O)Oc3ccccc3)CC2)C1,inactive
13,CN1CCCC2(CCN(C(=O)Oc3ccccc3)CC2)C1,inactive
14,CN1CCN(c2ncc3ncc(=O)n(C)c3n2)CC1,inactive
15,CN1CC[C@@]2(CCCN(C(=O)c3ccco3)C2)C1,inactive
16,CN1CCCC2(CCN(C(=O)c3csnn3)CC2)C1,inactive
17,COc1ccc(C(=O)OC2C[C@H]3CC[C@@H](C2)N3C)cc1OC (stereo not given in full),inactive
18,CN1CCCC2(CCN(C(=O)c3ccncc3)CC2)C1,inactive
19,O=C(NCNC(=O)N[C@H]1C(=O)NC(=O)N1CO)N[C@H]1C(=O)NC(=O)N1CO,inactive
20,CN(C)[C@@H]1C(=O)C(C(N)=O)=C(O)[C@]2(O)C(=O)C3=C(O)c4c(O)ccc(Cl)c4[C@](C)(O)[C@H]3C[C@@H]12,inactive

row,Compound,Potency
1,CN1CCc2cc3c(cc2[C@@H]1[C@@H]1OC(=O)c2c1ccc1c2OCO1)OCO3,inactive
2,CN1CC[C@@]2(CCCN(C(=O)Oc3ccccc3)C2)C1,inactive
3,CC1=CC(=O)C2=C(C)C[C@@H](O)[C@@H]3[C@@H](OC(=O)[C@H]3C)[C@H]12,inactive
4,O=C(OC1CCN(CCCl)CC1)C(c1ccccc1)c1ccccc1,inactive
5,Cc1nc2cnc(N3CCNCC3)nc2n(C)c1=O,inactive
6,COc1ccc2c(c1OC)C(=O)O[C@H]2[C@H]1c2cc3c(cc2CCN1C)OCO3,inactive
7,N#Cc1cccc(NC(=O)N2CC[C@@]3(CCCN(C(=O)Oc4ccccc4)C3)C2)c1,inactive
8,CC(C)CN1CC2(CCN(C(=O)c3ccncc3)CC2)C1,inactive
9,CCc1c(C(=O)OC)ncc2[nH]c3cc(OC)c(OC)cc3c12,inactive
10,CC(C)CN1CC[C@@]2(CCCN(C(=O)Oc3ccccc3)C2)C1,inactive
11,c1cc(N2CCCC3(CCNCC3)C2)ccn1,inactive
12,COc1cc(N)c(Cl)cc1C(=O)N[C@@H]1CN2CCC1CC2,inactive
13,CC[C@H](C)C(=O)O[C@@H]1[C@H](O)[C@@H]2[C@H](CN3C[C@@H](C)CC[C@@H]3[C@@]2(C)O)[C@@H]2C[C@@]34O[C@@]5(O)[C@@H](OC(=O)[C@](C)(O)CC)CC[C@@]3(C)[C@H]5[C@H](OC(C)=O)[C@@H](OC(C)=O)[C@H]4[C@]12O,inactive
14,CC(C)C[C@H]1C(=O)N2CCC[C@@H]2[C@@]2(O)O[C@](NC(=O)[C@@H]3C=C4c5cccc6[nH]cc(c56)C[C@@H]4N(C)C3)(C(C)C)C(=O)N12,inactive
15,CC(C)NC(=O)N1CC[C@@]2(CCCNC2)C1,inactive
16,c1ccc(CN2CCCC3(CCNCC3)C2)cc1,inactive
17,C/C=C1\C[N@@+]2(C)CC[C@@]34C(=C(C=O)[C@H]1C[C@H]32)Nc1ccccc14,inactive
18,COC1=CC(=O)O[C@@H](/C=C\c2ccccc2)C1,inactive
19,c1cncc([C@H]2CCCCN2)c1,inactive
20,O=C(c1ccncc1)N1CCC[C@@]2(CCN(Cc3nccs3)C2)C1,inactive
